Source: PMC7862700, “An all-to-all approach to the identification of sequence-specific readers for epigenetic DNA modifications on cytosine”

Columns and labels:
Assay in all cases: DAPPL (digital affinity profiling via proximity ligation, sequencing); 10 mM Tris-HCl pH 7.5, 50 mM NaCl, 1 mM DTT, 4% glycerol, room temperature, 30 min; GST-TFs on glutathione beads, 16-mer random dsDNA library, 0.1% formaldehyde crosslink after washing; high values mean tight binding
FLI1 = target: T1, FLI1 (Homo sapiens, UniProt Q01543 1-452); conditions: protein: recombinant; tags: N-terminal GST; dsDNA, one strand shown
T1 sequence: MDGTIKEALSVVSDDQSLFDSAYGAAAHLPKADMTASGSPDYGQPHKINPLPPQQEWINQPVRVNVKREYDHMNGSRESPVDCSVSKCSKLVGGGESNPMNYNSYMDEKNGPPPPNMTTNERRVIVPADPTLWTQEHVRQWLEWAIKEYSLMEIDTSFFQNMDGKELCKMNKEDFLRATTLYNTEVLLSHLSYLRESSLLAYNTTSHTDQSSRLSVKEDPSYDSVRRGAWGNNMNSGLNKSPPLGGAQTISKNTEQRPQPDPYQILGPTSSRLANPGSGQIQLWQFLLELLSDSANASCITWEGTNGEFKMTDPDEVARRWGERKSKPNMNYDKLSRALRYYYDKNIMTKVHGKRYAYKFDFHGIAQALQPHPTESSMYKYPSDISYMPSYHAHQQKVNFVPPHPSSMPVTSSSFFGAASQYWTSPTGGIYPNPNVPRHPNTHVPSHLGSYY
In short: (§1)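 Binding signal is defined as a hexamer's read frequency for one factor over its frequency for the tag-only sample. To obtain reads, GST-fused human transcription factors were expressed in yeast, captured on glutathione beads, barcoded with DNA and pooled with that sample. Pools met 200 nmole of a 16-mer random double-stranded DNA library in Tris/NaCl/DTT/glycerol buffer for 30 min at room temperature before washing, 0.1% formaldehyde crosslinking, proximity ligation (BsaI/T4 ligase, 1 h, 37 °C), PCR and Illumina NextSeq500 sequencing.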

ELK1 = target: T2, ELK1 (Homo sapiens, UniProt P19419 1-428); conditions: protein: recombinant; tags: N-terminal GST; dsDNA, one strand shown
T2 sequence: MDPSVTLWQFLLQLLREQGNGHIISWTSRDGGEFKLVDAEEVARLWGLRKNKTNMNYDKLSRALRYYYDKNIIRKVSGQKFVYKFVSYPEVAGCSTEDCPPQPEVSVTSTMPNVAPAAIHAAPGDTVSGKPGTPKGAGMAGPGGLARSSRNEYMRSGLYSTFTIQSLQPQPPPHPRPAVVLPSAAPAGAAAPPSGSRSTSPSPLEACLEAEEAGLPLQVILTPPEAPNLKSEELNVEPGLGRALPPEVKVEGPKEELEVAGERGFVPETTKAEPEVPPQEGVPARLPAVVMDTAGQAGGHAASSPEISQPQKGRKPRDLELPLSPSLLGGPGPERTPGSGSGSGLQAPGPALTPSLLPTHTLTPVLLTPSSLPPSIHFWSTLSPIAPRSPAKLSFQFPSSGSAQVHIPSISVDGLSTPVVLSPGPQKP
In short: as §1

GABPA = target: T3, GABPA (Homo sapiens, UniProt Q06546 1-454); conditions: protein: recombinant; tags: N-terminal GST; dsDNA, one strand shown
T3 sequence: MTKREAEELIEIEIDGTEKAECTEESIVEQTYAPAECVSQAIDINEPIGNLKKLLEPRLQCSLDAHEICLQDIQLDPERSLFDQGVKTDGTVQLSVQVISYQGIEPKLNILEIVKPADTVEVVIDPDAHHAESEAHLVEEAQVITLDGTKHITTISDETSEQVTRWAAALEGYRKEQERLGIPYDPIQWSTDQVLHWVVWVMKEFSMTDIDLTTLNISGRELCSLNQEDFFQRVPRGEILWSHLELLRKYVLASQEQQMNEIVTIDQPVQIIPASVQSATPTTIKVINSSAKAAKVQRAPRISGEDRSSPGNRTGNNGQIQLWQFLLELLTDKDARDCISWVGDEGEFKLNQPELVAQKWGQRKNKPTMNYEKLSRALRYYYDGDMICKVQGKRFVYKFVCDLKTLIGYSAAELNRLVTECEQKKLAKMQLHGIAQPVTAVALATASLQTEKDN
In short: as §1

ERG = target: T4, ERG (Homo sapiens, UniProt P11308 1-479); conditions: protein: recombinant; tags: N-terminal GST; dsDNA, one strand shown
T4 sequence: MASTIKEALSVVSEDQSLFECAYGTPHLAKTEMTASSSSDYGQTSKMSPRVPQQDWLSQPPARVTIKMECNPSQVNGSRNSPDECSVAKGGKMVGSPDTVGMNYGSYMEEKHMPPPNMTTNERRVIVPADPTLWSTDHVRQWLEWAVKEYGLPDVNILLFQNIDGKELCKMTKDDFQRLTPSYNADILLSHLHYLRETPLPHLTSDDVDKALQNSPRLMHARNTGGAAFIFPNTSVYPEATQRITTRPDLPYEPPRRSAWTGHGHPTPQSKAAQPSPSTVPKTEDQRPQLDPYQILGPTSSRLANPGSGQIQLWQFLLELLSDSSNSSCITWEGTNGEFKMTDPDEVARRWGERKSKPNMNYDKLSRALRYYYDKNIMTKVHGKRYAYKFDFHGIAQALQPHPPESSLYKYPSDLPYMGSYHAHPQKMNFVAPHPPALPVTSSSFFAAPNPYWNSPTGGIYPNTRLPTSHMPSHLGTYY
In short: as §1

ELF1 = ELF1 (Homo sapiens, UniProt P32519 1-619); conditions: protein: recombinant; tags: N-terminal GST; dsDNA, one strand shown
Sequence of ELF1 (P32519 whole entry): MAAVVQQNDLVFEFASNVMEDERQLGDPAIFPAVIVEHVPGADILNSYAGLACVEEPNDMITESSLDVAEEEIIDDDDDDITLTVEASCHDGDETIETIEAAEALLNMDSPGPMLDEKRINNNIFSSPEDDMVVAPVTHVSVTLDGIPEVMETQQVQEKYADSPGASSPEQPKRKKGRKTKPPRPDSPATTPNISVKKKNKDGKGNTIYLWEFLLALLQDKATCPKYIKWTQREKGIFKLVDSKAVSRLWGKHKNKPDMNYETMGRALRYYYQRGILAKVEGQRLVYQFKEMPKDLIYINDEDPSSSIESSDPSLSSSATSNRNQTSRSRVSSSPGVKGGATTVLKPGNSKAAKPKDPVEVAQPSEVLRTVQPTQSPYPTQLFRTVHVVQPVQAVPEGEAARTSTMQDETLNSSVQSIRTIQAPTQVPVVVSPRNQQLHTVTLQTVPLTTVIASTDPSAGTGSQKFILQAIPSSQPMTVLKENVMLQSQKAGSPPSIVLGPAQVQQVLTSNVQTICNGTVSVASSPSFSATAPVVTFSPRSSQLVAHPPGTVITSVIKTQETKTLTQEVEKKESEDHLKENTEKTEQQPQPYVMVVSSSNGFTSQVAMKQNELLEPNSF
In short: as §1

EHF = target: T5, EHF (Homo sapiens, UniProt Q9NZC4 1-300); conditions: protein: recombinant; tags: N-terminal GST; dsDNA, one strand shown
T5 sequence: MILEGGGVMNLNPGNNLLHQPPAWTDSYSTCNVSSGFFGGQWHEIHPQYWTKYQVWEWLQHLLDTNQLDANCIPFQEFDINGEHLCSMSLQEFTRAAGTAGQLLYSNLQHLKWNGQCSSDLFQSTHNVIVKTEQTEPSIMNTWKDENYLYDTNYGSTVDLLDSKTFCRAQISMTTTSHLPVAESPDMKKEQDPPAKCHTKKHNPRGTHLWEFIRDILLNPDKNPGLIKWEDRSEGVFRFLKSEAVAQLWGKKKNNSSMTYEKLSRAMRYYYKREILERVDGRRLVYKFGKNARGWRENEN
In short: as §1

SPI1 = SPI1 (Homo sapiens, UniProt P17947 1-270); conditions: protein: recombinant; tags: N-terminal GST; dsDNA, one strand shown
In short: as §1

ELK3 = target: T6, ELK3 (Homo sapiens, UniProt P41970 1-407); conditions: protein: recombinant; tags: N-terminal GST; dsDNA, one strand shown
T6 sequence: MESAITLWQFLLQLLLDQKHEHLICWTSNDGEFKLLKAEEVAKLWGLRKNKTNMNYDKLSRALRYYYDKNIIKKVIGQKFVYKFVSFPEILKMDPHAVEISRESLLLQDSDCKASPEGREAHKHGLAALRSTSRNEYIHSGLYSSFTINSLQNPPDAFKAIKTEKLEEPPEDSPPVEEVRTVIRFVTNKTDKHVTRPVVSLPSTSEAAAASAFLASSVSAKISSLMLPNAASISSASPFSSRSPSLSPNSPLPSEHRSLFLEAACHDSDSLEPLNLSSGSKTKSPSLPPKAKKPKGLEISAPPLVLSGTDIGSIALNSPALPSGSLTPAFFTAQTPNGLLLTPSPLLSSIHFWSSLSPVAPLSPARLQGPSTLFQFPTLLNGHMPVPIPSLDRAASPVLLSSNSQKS
In short: as §1

FEV = target: T7, FEV (Homo sapiens, UniProt Q99581 1-238); conditions: protein: recombinant; tags: N-terminal GST; dsDNA, one strand shown
T7 sequence: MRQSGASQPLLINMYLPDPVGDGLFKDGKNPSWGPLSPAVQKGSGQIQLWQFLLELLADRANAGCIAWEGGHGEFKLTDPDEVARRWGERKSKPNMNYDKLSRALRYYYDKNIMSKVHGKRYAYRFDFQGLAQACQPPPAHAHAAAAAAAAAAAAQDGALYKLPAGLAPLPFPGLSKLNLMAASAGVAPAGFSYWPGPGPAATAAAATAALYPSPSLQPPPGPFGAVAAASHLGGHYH
In short: as §1

ETV5 = ETV5 (Homo sapiens, UniProt P41161 1-510); conditions: protein: recombinant; tags: N-terminal GST; dsDNA, one strand shown
Sequence of ETV5 (P41161 whole entry): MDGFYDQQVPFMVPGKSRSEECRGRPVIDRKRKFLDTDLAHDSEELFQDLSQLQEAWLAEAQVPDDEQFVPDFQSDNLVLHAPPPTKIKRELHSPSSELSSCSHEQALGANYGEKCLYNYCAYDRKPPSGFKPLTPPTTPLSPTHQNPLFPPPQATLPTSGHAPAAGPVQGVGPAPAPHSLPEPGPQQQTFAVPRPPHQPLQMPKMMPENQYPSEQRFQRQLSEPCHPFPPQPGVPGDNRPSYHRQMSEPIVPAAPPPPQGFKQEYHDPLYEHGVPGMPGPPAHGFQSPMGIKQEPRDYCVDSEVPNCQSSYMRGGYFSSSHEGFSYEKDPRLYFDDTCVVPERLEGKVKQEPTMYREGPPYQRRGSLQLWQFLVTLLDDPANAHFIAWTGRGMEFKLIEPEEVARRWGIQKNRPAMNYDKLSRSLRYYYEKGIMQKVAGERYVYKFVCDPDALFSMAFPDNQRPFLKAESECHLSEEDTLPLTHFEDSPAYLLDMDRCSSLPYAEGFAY
In short: as §1

HSF1 = HSF1 (Homo sapiens, UniProt Q00613 1-529); conditions: protein: recombinant; tags: N-terminal GST; chain copies: 3; dsDNA, one strand shown
Sequence of HSF1 (Q00613 whole entry): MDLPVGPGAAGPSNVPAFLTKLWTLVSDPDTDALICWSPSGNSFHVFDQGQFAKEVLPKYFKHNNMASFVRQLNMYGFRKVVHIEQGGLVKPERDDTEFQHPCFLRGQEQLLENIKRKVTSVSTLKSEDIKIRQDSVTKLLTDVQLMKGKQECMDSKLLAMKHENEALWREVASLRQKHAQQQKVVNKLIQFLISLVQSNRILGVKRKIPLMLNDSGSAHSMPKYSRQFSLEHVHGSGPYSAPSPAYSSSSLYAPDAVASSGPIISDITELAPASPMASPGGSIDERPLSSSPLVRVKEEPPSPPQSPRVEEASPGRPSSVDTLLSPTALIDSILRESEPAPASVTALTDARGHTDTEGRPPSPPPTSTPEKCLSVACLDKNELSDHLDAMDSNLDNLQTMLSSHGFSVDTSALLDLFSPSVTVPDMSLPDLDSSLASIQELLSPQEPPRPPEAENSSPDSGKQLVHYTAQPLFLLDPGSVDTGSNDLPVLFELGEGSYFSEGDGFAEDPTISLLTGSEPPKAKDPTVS
In short: as §1

SPIC = target: T8, SPIC (Homo sapiens, UniProt Q8N5J4 1-248); conditions: protein: recombinant; tags: N-terminal GST; dsDNA, one strand shown
T8 sequence: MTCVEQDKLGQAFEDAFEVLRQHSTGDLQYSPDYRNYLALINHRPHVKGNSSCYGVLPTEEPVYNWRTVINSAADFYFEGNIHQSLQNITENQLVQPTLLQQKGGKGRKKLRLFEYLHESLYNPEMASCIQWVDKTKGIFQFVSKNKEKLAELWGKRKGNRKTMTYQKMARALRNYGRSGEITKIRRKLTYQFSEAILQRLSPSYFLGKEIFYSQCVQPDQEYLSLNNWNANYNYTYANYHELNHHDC
In short: as §1

ELF4 = ELF4 (Homo sapiens, UniProt Q99607 1-663); conditions: protein: recombinant; tags: N-terminal GST; dsDNA, one strand shown
Sequence of ELF4 (Q99607 whole entry): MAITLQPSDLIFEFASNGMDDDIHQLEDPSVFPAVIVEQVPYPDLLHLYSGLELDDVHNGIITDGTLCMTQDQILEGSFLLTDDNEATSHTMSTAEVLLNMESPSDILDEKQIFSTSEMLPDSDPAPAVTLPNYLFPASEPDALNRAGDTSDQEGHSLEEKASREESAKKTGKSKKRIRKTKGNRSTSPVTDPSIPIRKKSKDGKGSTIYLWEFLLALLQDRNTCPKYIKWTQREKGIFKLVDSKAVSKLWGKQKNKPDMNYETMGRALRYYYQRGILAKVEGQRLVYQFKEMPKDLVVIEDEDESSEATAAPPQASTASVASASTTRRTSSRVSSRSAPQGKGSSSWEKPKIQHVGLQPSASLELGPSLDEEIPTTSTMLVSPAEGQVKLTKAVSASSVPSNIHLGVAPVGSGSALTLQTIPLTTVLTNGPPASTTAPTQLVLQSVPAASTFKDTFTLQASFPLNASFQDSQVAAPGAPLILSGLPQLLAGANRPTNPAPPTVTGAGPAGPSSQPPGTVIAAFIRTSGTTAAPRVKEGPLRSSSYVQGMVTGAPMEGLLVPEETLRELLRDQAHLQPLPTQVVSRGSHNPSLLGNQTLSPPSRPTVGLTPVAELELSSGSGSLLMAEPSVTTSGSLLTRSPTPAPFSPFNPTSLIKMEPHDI
In short: as §1

ELK4 = target: T9, ELK4 (Homo sapiens, UniProt P28324-2 1-405); conditions: protein: recombinant; tags: N-terminal GST; dsDNA, one strand shown
T9 sequence: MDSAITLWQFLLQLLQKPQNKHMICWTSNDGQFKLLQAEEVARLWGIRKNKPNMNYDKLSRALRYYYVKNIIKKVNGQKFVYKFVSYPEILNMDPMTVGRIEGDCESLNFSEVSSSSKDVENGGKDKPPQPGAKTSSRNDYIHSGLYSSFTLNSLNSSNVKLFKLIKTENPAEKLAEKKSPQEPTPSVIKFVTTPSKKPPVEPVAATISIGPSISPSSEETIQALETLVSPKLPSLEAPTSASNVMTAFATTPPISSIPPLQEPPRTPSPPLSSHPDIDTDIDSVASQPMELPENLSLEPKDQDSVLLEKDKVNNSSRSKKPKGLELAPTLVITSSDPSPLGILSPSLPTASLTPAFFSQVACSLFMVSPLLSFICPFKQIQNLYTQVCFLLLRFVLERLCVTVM
In short: as §1

ETV2 = target: T10, ETV2 (Homo sapiens, UniProt O00321 1-342); conditions: protein: recombinant; tags: N-terminal GST; dsDNA, one strand shown
T10 sequence: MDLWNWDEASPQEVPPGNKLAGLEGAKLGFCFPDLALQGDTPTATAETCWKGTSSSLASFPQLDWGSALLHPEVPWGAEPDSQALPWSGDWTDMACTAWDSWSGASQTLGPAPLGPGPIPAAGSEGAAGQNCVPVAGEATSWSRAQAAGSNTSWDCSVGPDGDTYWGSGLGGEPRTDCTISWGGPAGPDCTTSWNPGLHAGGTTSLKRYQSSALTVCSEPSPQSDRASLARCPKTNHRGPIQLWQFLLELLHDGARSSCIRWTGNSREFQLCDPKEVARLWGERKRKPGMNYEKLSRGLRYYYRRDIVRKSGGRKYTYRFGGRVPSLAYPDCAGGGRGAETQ
In short: as §1

ELF3 = target: T11, ELF3 (Homo sapiens, UniProt P78545 1-371); conditions: protein: recombinant; tags: N-terminal GST; dsDNA, one strand shown
T11 sequence: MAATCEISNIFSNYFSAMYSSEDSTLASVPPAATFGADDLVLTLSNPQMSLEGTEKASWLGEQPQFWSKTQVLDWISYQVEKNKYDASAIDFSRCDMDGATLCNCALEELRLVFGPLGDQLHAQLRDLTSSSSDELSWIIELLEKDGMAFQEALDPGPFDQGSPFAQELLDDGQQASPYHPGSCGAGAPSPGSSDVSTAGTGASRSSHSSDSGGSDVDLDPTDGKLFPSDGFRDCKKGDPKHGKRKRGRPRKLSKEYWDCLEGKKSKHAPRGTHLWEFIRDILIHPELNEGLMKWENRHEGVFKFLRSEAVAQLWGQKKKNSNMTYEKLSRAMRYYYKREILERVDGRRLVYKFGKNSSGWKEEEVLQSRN
In short: as §1

ETV1 = ETV1 (Homo sapiens, UniProt P50549 1-477); conditions: protein: recombinant; tags: N-terminal GST; dsDNA, one strand shown
Sequence of ETV1 (P50549 whole entry): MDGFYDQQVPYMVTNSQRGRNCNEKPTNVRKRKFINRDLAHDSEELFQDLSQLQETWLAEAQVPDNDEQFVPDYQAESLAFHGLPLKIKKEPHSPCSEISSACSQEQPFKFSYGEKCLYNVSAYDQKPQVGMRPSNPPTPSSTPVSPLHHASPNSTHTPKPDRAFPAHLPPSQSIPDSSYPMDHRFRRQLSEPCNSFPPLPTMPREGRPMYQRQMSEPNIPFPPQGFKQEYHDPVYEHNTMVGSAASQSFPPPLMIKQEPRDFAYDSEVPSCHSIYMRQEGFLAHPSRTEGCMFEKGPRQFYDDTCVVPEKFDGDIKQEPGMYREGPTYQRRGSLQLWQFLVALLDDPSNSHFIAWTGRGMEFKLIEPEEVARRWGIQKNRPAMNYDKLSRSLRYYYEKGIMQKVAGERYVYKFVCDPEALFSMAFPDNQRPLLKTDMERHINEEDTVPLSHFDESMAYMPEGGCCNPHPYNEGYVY
In short: as §1

## ACGACG
FLI1
  binding signal: 1.15 fold enrichment (6-mer frequency, TF over GST control)
ELK1
  binding signal: 1.15 fold enrichment (6-mer frequency, TF over GST control)
GABPA
  binding signal: 1.22 fold enrichment (6-mer frequency, TF over GST control)
ERG
  binding signal: 1.1 fold enrichment (6-mer frequency, TF over GST control)
ELF1
  binding signal: 1.09 fold enrichment (6-mer frequency, TF over GST control)
EHF
  binding signal: 1.1 fold enrichment (6-mer frequency, TF over GST control)
SPI1
  binding signal: 1.11 fold enrichment (6-mer frequency, TF over GST control)
ELK3
  binding signal: 1.15 fold enrichment (6-mer frequency, TF over GST control)
FEV
  binding signal: 1.17 fold enrichment (6-mer frequency, TF over GST control)
ETV5
  binding signal: 1.18 fold enrichment (6-mer frequency, TF over GST control)
HSF1
  binding signal: 1.02 fold enrichment (6-mer frequency, TF over GST control)
SPIC
  binding signal: 1.05 fold enrichment (6-mer frequency, TF over GST control)
ELF4
  binding signal: 1.2 fold enrichment (6-mer frequency, TF over GST control)
ELK4
  binding signal: 1.17 fold enrichment (6-mer frequency, TF over GST control)
ETV2
  binding signal: 1.16 fold enrichment (6-mer frequency, TF over GST control)
ELF3
  binding signal: 1.17 fold enrichment (6-mer frequency, TF over GST control)
ETV1
  binding signal: 1.01 fold enrichment (6-mer frequency, TF over GST control)
